Measured values published in PubChem BioAssay AID1508624 (National Center for Advancing Translational Sciences (NCATS), 2021).
Among all 48,000 compounds or so, about 120 (0.25%) were called active. Roughly 4% stayed inconclusive and do not appear here. This is one part of a sample in which actives are shown more often than they occur. The call rests on the fitted dose curve; in most records, active means well fitted activation curve with a large enough effect; inconclusive means small, poorly fitted or top-dose-only effect, or another doubt; inactive means no such curve, though single readings can be large or run the other way.

Test: Primary qHTS for Identification of Small Molecule Activators of Huntingtin-Antisense Promoter Activity; further: nearly all actives have a fitted effect of over 55% in size
Conditions: HEK293 HTT-AS promoter firefly luciferase reporter (activity 0% = vehicle and -100% = no light), 24 h; series mostly up to 57.5 µM; activity change, positive = activation: at the top concentration
Description: Assay Provider: Russell L. Margolis M.D.
Department Neurology, Johns Hopkins University School of Medicine, Baltimore, MD
Huntington's Disease (HD) is a neurodegenerative disorder caused by a CAG repeat expansion in exon 1 of huntingtin (HTT). While there are currently no disease-modifying treatments for HD, recent efforts have focused on development of nucleotide-based therapeutics to lower HTT expression. As an alternative to siRNA or oligonucleotide methods, we hypothesized that suppression of HTT expression might be accomplished by small molecules that either (1) directly decrease HTT expression by suppressing HTT promoter activity or (2) indirectly decrease HTT expression by increasing the promoter activity of HTT-AS, the gene antisense to HTT that appears to inhibit expression of HTT.
We developed and employed a high throughput screen for modifiers of HTT and HTT-AS promoter activity using luminescent reporter HEK293 cells; of the 52,041 compounds tested, we identified 898 replicable hits. We used a rigorous stepwise approach to assess compound toxicity and the capacity of the compounds to specifically lower huntingtin protein in 5 different cell lines, including HEK293 cells, HD lymphoblastoid cells, mouse primary neurons, HD iPSCs differentiated into cortical-like neurons, and HD hESCs. We found no compounds which were able to lower huntingtin without lowering cell viability in all assays, though the potential efficacy of a few compounds at non-toxic doses could not be excluded.
SEQUENCE No. (1, 2, 3, etc.); […] (e.g., Cells, Incubation, Reagent, etc.); VALUE and DESCRIPTION.
1; Reagent; 4 uL; 2,500 Hek293 luciferase reporter cells per wells
3; Compound; 23 nL; Control inhibitor / compound library
5; Reagent; 2.5 uL; Firefly Luc reagent; Dual-Glo Luciferase Reporter Assay System (Promega)
6; Time; 10 min; room temperature incubation
7; Detection; Luminescence; FLuc
NOTES (numbers refer to sequence above)
1; High-throughput screening, measuring luminescence from a Hek293 luciferase reporter, was performed in 1,536 well white-walled tissue-culture treated plates. 2,500 cells were plated in 4 µL of Opti-MEM per well using a Multidrop Combi Reagent Dispenser (ThermoFisher).
2; Assay plates were cultured for 24 hours.
3; Control inhibitor (PTC124; final concentration of 50 uM) and compound library (at final concentrations of 460 nM - 57.5 uM) were added to the assay plate using the Kalypsis Pintool Robotic System equipped with 1536 pinheads.
4; Cells were then incubated for 24 hours at 37 degrees C prior to luminescence measurements.
5; In all cases, luminescence was measured using the Dual-Glo Luciferase Reporter Assay System (Promega) following the manufacturer's instructions.
6; Room temperature incubation.
7; Luminescence signal was obtained using the PerkinElmer ViewLux plate reader. Results were normalized to vehicle control (0% activity) and zero RLU (-100% activity).

Activity change, positive = activation, inactive:
COc1ccc(C)cc1-n1c(-c2ccc(C)cc2)cc2c1CC(C)(C)CC2=O 2.19%, CCC(=O)N1c2ccccc2CC1C(=O)N1CCN(c2cccc(OC)c2)CC1 (stereo not drawn) -17.5%, CCOc1ccc(NC(=O)c2c(NC(=O)Cc3ccccc3)sc3c2CCCCC3)cc1 -10.1%, COc1ccc(-c2c3c(=O)n(C)c(=O)n(C)c3c3c(C)nc4ccccc4n23)cc1 -13.8%, O=C(Nc1nc2ccc(F)cc2s1)c1nc(SCc2ccccc2F)ncc1Cl 0%, Cc1nn(C(=O)c2c(F)cccc2F)c(C)c1S(=O)(=O)N1CCOCC1 -7.32%, O=C(NC1CC(=O)N(c2ccc(F)cc2)C1)c1cccs1 (stereo not drawn) -7.05%, COc1ccc(-c2nc3sc(CCNC(=O)C(C)(C)C)c(C)n3n2)cc1 -11.6%, Cc1cccc(N2CCN(C(=O)Cn3ncc4c5ccccc5n(C)c4c3=O)CC2C)c1 (stereo not drawn) -6.74%, CCOc1ccccc1C(=O)NCc1ccc2c(c1)CCN2C(=O)c1ccc(F)cc1 -1.69%, COC(=O)c1cc(Cl)c(NC(C)=O)cc1OC 3.75%, COc1ccc(CCC(=O)NCCc2csc(-c3ccc(Cl)cc3)n2)cc1 -23.5%, COC(=O)c1cc(NC(=O)CCS(=O)(=O)c2cc(Br)cc3c2N(C(=O)C2CC2)CC3)cc(C(=O)OC)c1 -9.29%, COc1ccc(Cl)cc1NC(=O)Cn1c(=O)c2ccccc2n2nncc12 -0.66%, O=C(NC1CCCCC1)c1ccc(Cn2c(SCc3ccccc3)nc3cccnc32)cc1 -5.82%, CCCOc1ccc(-c2cccc(NS(=O)(=O)c3ccccc3)c2)nn1 -27.3%, CCOC(=O)c1cccc(NS(=O)(=O)c2cn(C)c(C)n2)c1 -13.7%, Cc1ccc(C)c(Cn2c(C(=O)O)c(CNCc3cccs3)c3ccccc32)c1 -29.9%, CCCS(=O)(=O)Nc1cccc(-c2cn3ccsc3n2)c1 0.221%, Cc1cc(Br)ccc1NC(=O)Cn1cnc2sc(C)c(S(=O)(=O)N3CCN(C)CC3)c2c1=O 15%, COc1ccc(NC(=O)CCc2nnc3n(CC(C)C)c(=O)c4ccccc4n23)cc1OC -1.01%, Cc1cc(C)cc(NC(=O)CCCc2nc(-c3ccccc3Cl)no2)c1 -12.4%, O=C(CC(c1cccs1)N1Cc2ccccc2C1=O)Nc1ccc(F)cc1F (stereo not drawn) -27.2%
